In PubChem BioAssay (EPA / NIEHS) one finds outcome and AC50 data, which are given here for five compounds.

Where “and” joins values, the source holds several entries; their conditions need not be identical. Equal values may be shown once. Where a structure was tested more than once in an assay, its records may differ in their call. Calls of active or inactive are those of the source. How the source made its calls: active means hit-call score of the fitted dose curve at least 0.9, where 1 is the maximum; inactive means score below 0.9.

Read-out in test [1]: Interleukin-1 alpha (IL1a), IL1A (gene 3552)
The test can be described thus: BSK_LPS_IL1a: BioMAP Diversity Plus: LPS Assay for Interleukin-1 alpha (IL1a) Biomarker Activity (AID 2283080). Particulars: primary human HUVEC with PBMC; actives raise or lower the signal. A digest of the protocol: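 ELISA read-out of IL-1 alpha from a human primary vascular co-culture (endothelium plus PBMC) under LPS, sampled 24 hours post-dosing. Activity was fitted in both directions relative to DMSO controls.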

Read-out in test [2]: Monocyte Chemoattractant Protein-1 (MCP1), CCL2 (gene 6347)
The test can be described thus: BSK_LPS_MCP1: BioMAP Diversity Plus: LPS Assay for Monocyte Chemoattractant Protein-1 (MCP1) Biomarker Activity (AID 2283081).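 On AC50: secreted MCP-1 protein quantified by ELISA in culture supernatant.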 The following applies: primary human HUVEC with PBMC; actives raise or lower the signal. The method, boiled down: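 Human endothelial–PBMC co-cultures were dosed with chemical, then LPS-driven MCP-1 levels were quantified by ELISA at 24 h. Activity in either direction was fitted versus DMSO negative control.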

Test [3] is described as follows: BSK_LPS_PGE2: BioMAP Diversity Plus: LPS Assay for Prostaglandin E2 (PGE2) Biomarker Activity (AID 2283082). Particulars: primary human HUVEC with PBMC; actives raise or lower the signal. The method, boiled down:
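LPS-activated HUVEC/PBMC co-culture; cmpd dosed, 24 h; PGE2 by ELISA; bidirectional fit vs DMSO; SRB (0.1%, TCA-fixed, 560 nm) in parallel plates for overt cytotox.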

Read-out in test [4]: Macrophage colony-stimulating factor (MCSF), CSF1 (gene 1435)
The experiment in a line: BSK_LPS_MCSF: BioMAP Diversity Plus: LPS Assay for Macrophage colony-stimulating factor (MCSF) Biomarker Activity (AID 2283083). Particulars: primary human HUVEC with PBMC; actives raise or lower the signal. The method, boiled down: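 ELISA readout of M-CSF after 24 h compound exposure in a human endothelial/PBMC co-culture. Activity, in either direction, is fitted relative to DMSO vehicle.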

Read-out in test [5]: Tissue Factor, F3 (gene 2152)
The experiment in a line: BSK_LPS_TissueFactor: BioMAP Diversity Plus: LPS Assay for Tissue Factor Biomarker Activity (AID 2283084). The following applies: primary human HUVEC with PBMC; actives raise or lower the signal. The method, boiled down:
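ELISA signal for cell-surface Tissue Factor (CD142) was read 24 h after compound dosing of an LPS-stimulated human endothelial–PBMC primary co-culture. Gain or loss of signal was scored relative to DMSO.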

Read-out in test [6]: Tumor necrosis factor (Homo sapiens) (UniProt P01375)
The test can be described thus: BSK_LPS_TNFa: BioMAP Diversity Plus: LPS Assay for Tumour Necrosis Factor alpha (TNFa) Biomarker Activity (AID 2283085). Particulars: primary human HUVEC with PBMC; actives raise or lower the signal. The method, boiled down:
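Read-out is ELISA of TNFa in primary human endothelial cell–PBMC co-cultures at 24 h after compound. Activity in either direction was fitted against DMSO.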

Read-out in test [7]: Vascular cell adhesion molecule 1 (VCAM1), VCAM1 (gene 7412)
The test can be described thus: BSK_LPS_VCAM1: BioMAP Diversity Plus: LPS Assay for Vascular cell adhesion molecule 1 (VCAM1) Biomarker Activity (AID 2283086). Particulars: primary human HUVEC with PBMC; actives raise or lower the signal. A digest of the protocol: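 HUVEC + PBMC co-culture, LPS system; compound 24 h; VCAM-1 by ELISA; bidirectional fit vs DMSO control; parallel SRB (0.1%, TCA-fixed, 560 nm) for cytotoxicity.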

Read-out in a further test: CD38, CD38 (gene 952)
The experiment in a line: BSK_SAg_CD38: BioMAP Diversity Plus: SAg Assay for CD38 Biomarker Activity (AID 2283087). Particulars: primary human HUVEC with PBMC; actives raise or lower the signal. A digest of the protocol:
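Human HUVEC plus PBMC co-culture stimulated with superantigen; CD38 measured by ELISA 24 h after chemical dosing. Fluorescence read-out, bidirectional fit against DMSO; cytotoxicity tracked in parallel by SRB and Alamar Blue.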

Read-out in another test: CD40, CD40 (gene 958)
The experiment in a line: BSK_SAg_CD40: BioMAP Diversity Plus: SAg Assay for CD40 Biomarker Activity (AID 2283088). The following applies: primary human HUVEC with PBMC; actives raise or lower the signal. The method, boiled down:
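Compounds were dosed onto a human primary endothelial–PBMC co-culture, and after 24 h CD40 was quantified by ELISA using a fluorescence signal. Activity in either direction was fitted relative to DMSO.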

Read-out in a further test: CD69, CD69 (gene 969)
The test can be described thus: BSK_SAg_CD69: BioMAP Diversity Plus: SAg Assay for CD69 Biomarker Activity (AID 2283089).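 On AC50: cell surface CD69 protein quantified by ELISA with fluorescence detection.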 The following applies: primary human HUVEC with PBMC; actives raise or lower the signal. A digest of the protocol: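 Primary human vascular co-culture (umbilical vein endothelium with peripheral blood mononuclear cells) exposed to test chemical for 24 h. CD69 levels quantified by fluorescence ELISA; DMSO served as negative control for bidirectional fitting.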

Read-out in test [8]: Monocyte Chemoattractant Protein-1 (MCP1), CCL2 (gene 6347)
The test can be described thus: BSK_SAg_MCP1: BioMAP Diversity Plus: SAg Assay for Monocyte Chemoattractant Protein-1 (MCP1) Biomarker Activity (AID 2283090). Particulars: primary human HUVEC with PBMC; actives raise or lower the signal. The method, boiled down: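 MCP-1 levels in the endothelial–PBMC SAg co-culture were quantified by ELISA at 24 h post-dosing; both increases and decreases versus DMSO scored. Cytotoxicity monitored by SRB total protein in parallel cultures.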

Read-out in test [9]: E-selectin (Homo sapiens) (UniProt P16581)
The experiment in a line: BSK_SAg_Eselectin: BioMAP Diversity Plus: SAg Assay for Eselectin Biomarker Activity (AID 2283091). The following applies: primary human HUVEC with PBMC; actives raise or lower the signal. A digest of the protocol:
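Co-culture: HUVEC + PBMC. Dose compound; 24 h. ELISA for E-selectin. Bidirectional fit vs DMSO.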

Read-out in test [10]: Monokine induced gamma interferon (MIG), CXCL9 (gene 4283)
The test can be described thus: BSK_SAg_MIG: BioMAP Diversity Plus: SAg Assay for Monokine induced gamma interferon (MIG) Biomarker Activity (AID 2283092). The following applies: primary human HUVEC with PBMC; actives raise or lower the signal. A digest of the protocol: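 Endothelial cells and PBMC were co-cultured, exposed to test chemicals, and sampled 24 h later. MIG was measured by ELISA, and responses were fitted in both directions relative to DMSO.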

Test [11] can be described thus: BSK_SAg_PBMCCytotoxicity: PBMC Cytotoxicity Assessment in the BioMAP Diversity Plus: SAg Assay (AID 2283093).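 Further: PBMC viability measured as Alamar Blue reduction fluorescence at 546/580 nm; fitted both ways against DMSO so a hit may be loss or gain of signal.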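 On AC50: PBMC superantigen activated with SEB plus TSST-1 one hour after compound addition.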 The following applies: primary human HUVEC with PBMC. The method, boiled down:
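HUVEC/PBMC co-culture; PBMC exposed to chemical 1 h before SEB and TSST-1 activation (20 ng/mL each), incubated 90 h, then Alamar Blue 6 h, fluorescence 546/580 nm. Bidirectional fit versus DMSO baseline.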

Read-out in test [12]: Interleukin-8 (IL8), CXCL8 (gene 3576)
The test can be described thus: BSK_SAg_IL8: BioMAP Diversity Plus: SAg Assay for Interleukin-8 (IL8) Biomarker Activity (AID 2283094). The following applies: primary human HUVEC with PBMC; actives raise or lower the signal. The method, boiled down: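 ELISA read-out of IL-8 in a primary human vascular co-culture (umbilical vein endothelium plus PBMC), taken 24 h after compound addition. Values derive from bidirectional fits against DMSO negative controls.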

A short description of test [13]: BSK_SAg_Proliferation: Cell Proliferation Assessment in the BioMAP Diversity Plus: SAg Assay (AID 2283095).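 Further: relative cell number as total protein by SRB absorbance in sub-confluent culture.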 Particulars: primary human HUVEC with PBMC. A digest of the protocol: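 Cells (endothelium plus PBMC, human primary) were dosed with chemical, cultured 96 h, fixed in 10% TCA and stained with 0.1% SRB. Absorbance at 560 nm gave relative protein, fitted bidirectionally relative to DMSO.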

The nature of test [14]: BSK_SAg_SRB: Viability Assessment in the BioMAP Diversity Plus: SAg Assay (AID 2283096).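 Further: cells read one day after compound addition; hits may be either gain or loss of signal compared with DMSO.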 The following applies: primary human HUVEC with PBMC. The method, boiled down: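 Human umbilical vein endothelial cells co-cultured with PBMC, read 24 h after compound dosing. Total protein measured by sulforhodamine B staining (0.1% SRB after 10% TCA fixation, absorbance 560 nm); bidirectional fit versus DMSO baseline.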

Chain of Tumor necrosis factor (Homo sapiens) (P01375 whole entry, looked up): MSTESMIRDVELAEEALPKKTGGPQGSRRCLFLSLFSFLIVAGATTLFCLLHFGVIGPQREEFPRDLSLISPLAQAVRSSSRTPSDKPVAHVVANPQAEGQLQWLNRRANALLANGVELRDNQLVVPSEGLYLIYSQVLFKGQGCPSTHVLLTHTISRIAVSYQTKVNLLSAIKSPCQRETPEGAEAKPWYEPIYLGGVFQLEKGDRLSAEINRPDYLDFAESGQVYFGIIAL
Chain of E-selectin (Homo sapiens) (P16581 whole entry, looked up): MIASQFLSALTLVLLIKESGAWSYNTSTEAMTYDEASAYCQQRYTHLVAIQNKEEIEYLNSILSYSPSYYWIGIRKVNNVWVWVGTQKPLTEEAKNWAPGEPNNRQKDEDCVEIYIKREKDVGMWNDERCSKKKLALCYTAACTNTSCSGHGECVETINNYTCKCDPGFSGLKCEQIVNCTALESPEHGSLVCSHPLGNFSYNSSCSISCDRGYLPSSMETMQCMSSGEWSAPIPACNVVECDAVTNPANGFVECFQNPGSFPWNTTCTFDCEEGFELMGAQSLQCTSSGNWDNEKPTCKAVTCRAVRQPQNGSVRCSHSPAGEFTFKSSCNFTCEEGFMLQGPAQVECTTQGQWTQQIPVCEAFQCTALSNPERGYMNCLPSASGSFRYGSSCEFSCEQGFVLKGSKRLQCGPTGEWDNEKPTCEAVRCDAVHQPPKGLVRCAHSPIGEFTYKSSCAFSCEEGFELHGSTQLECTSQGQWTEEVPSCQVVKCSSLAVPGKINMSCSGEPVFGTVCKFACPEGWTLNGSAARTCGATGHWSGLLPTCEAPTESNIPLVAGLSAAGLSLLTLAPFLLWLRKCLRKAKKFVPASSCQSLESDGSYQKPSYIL

As to `O=S(=O)(OCC(F)F)C(F)(F)F`, the outcome in test [1], in test [2], in [3], in test [4], in test [5] and in test [6] was inactive. Besides, the outcome was “inactive” in test [7]; “inactive” with CD38, CD38 (gene 952); “inactive” with CD40, CD40 (gene 958); “inactive” in the test with CD69, CD69 (gene 969); “inactive” in test [8]; “inactive” in test [9]. For the same compound, the result in test [10], in test [11], in [12], in test [13] and in test [14] was inactive. Further, the AC50 in the test with CD38, CD38 (gene 952) was 0.22 µM (active).
Regarding `N=C(N)C(F)(F)C(F)(F)C(F)(F)C(F)(F)C(F)(F)C(F)(F)C(F)(F)F`, the AC50 in test [1] was 38.2 µM (active); in test [2], 45.8 µM (active); in test [4], 47 µM (active); in [6], 33.1 µM (active); in test [7], 40.3 µM (active); with CD38, CD38 (gene 952), 53.6 µM (active). Further, the AC50 with CD40, CD40 (gene 958) is 54.7 µM (active); with CD69, CD69 (gene 969), 51 µM (active); in [8], 55 µM (active); in test [9] it was 48.3 µM (active); in test [10], 55.4 µM (active); in test [11], 45.9 µM (active) and 55.1 µM (active). For the same compound, the AC50 in test [12] was 55.1 µM (active); in test [13], 45 µM (active) and 47.4 µM (active); in test [14], 53 µM (active). The result in test [1], in test [2], in [3], in [4], in test [5] and in [6] was inactive. Besides, the outcome was “inactive” in test [7]; “inactive” in the test with CD38, CD38 (gene 952); “inactive” with CD40, CD40 (gene 958); “inactive” in the test with CD69, CD69 (gene 969); “inactive” in [8]; “inactive” in [9]. Besides, the outcome in test [10], in [12] and in test [14] was inactive.
With `OCC(F)(F)C(F)(F)C(F)(F)F`, the outcome in test [1], in test [2], in test [3], in [4], in test [5] and in test [6] was inactive. The outcome in [7] was “inactive”; with CD38, CD38 (gene 952), “inactive”; with CD40, CD40 (gene 958), “inactive”; with CD69, CD69 (gene 969), “inactive”; in [8], “inactive”; in test [9], “inactive”. The result in test [10], in [11], in test [12], in test [13] and in test [14] was inactive.
As to `CC(CCl)OP(=O)(OC(C)CCl)OC(C)CCl` (centres undefined), the outcome in [1], in test [2], in test [3], in [4], in test [5] and in test [6] was inactive. Besides, the outcome in [7] was “inactive”; in the test with CD38, CD38 (gene 952) it was “inactive”; with CD40, CD40 (gene 958), “inactive”; with CD69, CD69 (gene 969), “inactive”; in test [8] it was “inactive”; in test [9] it was “inactive”. In addition, the outcome in test [10], in test [11], in test [12], in [13] and in test [14] was inactive.
`C=C(C)C(=O)OCCC(F)(F)C(F)(F)C(F)(F)C(F)(F)C(F)(C(F)(F)F)C(F)(F)F`: the result in test [1], in test [2], in test [3], in test [4], in [5] and in test [6] was inactive. The outcome in test [7] was “inactive”; with CD38, CD38 (gene 952), “inactive”; in the test with CD40, CD40 (gene 958), “inactive”; in the test with CD69, CD69 (gene 969) it was “inactive”; in test [8], “inactive”; in test [9], “inactive”. Moreover, the outcome in test [10], in test [11], in test [12], in test [13] and in test [14] was inactive.

By AC50 is commonly meant the concentration at which the activity in the assay is half-maximal.
